{"source": "PubChem BioAssay AID463173", "about": "(ICCB-Longwood Screening Facility, Harvard Medical School, 2010)", "note": "Among all 52,000 compounds or so, about 1,700 (3.3%) were called active. The sample as a whole holds a higher share of actives than the screen did. Values without a mark were called inactive. Cut-off read from the data, not from the text of the source: active = survival mostly below about 52% (no sharp cut-off); inactive = mostly above about 56%.", "data": [{"system": "Wild type", "assay": "S. aureus survival, RN4220 and DeltatarO strains – OD600, teichoic acid synthesis inhibitors, primary screen (AID 463173)", "conditions": "S. aureus RN4220 wild type/DeltatarO growth, OD600, 18 h, stronger effect = lower value, screened at 18.75 µg/mL (by protocol)", "values": [{"smiles": "Cc1cccc(CCNC(=O)CN(c2ccc(C(C)C)cc2)S(=O)(=O)c2c(C)nn(C)c2C)c1", "survival": "87%"}, {"smiles": "COc1ccc(-n2cc(C(=O)N(C)c3cc(C)ccc3OC)c3ccccc3c2=O)cc1", "survival": "114%"}, {"smiles": "CCSc1oc(-c2ccco2)nc1S(=O)(=O)c1ccc(Br)cc1", "survival": "65%"}, {"smiles": "N#C/C(=C\\c1cn(CC(=O)N2CCCC2)c2ccccc12)C(=O)NC1CC1", "survival": "103%"}, {"smiles": "CC(C)CNS(=O)(=O)c1ccc(S(=O)(=O)N2CCCN(Cc3ccccc3)C2)cc1", "survival": "97%"}, {"smiles": "CCc1nn(CC(=O)NC2CC2)c(=O)c2cc3ccccc3n12", "survival": "121%"}, {"smiles": "Cc1ccc(Nc2nc(N)nc(CSc3nc4ccccc4s3)n2)cc1", "survival": "32%"}, {"smiles": "CCCSc1oc(-c2cccs2)nc1S(=O)(=O)c1ccc(C)cc1", "survival": "39%"}, {"smiles": "CCOC(=O)c1sc2cccc(F)c2c1S(=O)(=O)NCc1ccccc1Cl", "survival": "130%"}, {"smiles": "Cc1ccc(NC(=O)c2c(NC(=O)Cc3ccccc3)sc3c2CCCC3)cc1", "survival": "49%"}, {"smiles": "CCOC(=O)c1sc2ncn(CC(=O)Nc3ccc(OC)c(Cl)c3)c(=O)c2c1C", "survival": "78%"}, {"smiles": "CC(C)NC(=O)CCC(=O)N1Cc2ccccc2Oc2ncccc21", "survival": "-2% (active)"}, {"smiles": "CC(C)c1ccc(NC(=O)N2c3ccccc3Sc3ccccc32)cc1", "survival": "5% (active)"}, {"smiles": "COc1ccc(CNC(=O)c2cc3c(=O)n(Cc4ccco4)ccc3nc2C)cc1", "survival": "74%"}, {"smiles": "Cc1ccc(NC(=O)CN2C(=O)C(C)(C)c3cc(S(=O)(=O)N4CCCCC4)ccc32)c(Br)c1", "survival": "63%"}, {"smiles": "Cc1ccc(CNC(=O)CCCCCn2c(=O)c3sccc3n(CC(=O)N(C)c3ccccc3)c2=O)cc1", "survival": "83%"}, {"smiles": "CNC(=S)N(CCN1CCOCC1)Cc1cc2cc(C)c(Cl)cc2[nH]c1=O", "survival": "113%"}, {"smiles": "O=C(CSc1nccn1Cc1ccc(Cl)cc1)Nc1nc2ccccc2s1", "survival": "0% (active)"}, {"smiles": "Cc1ccc(C2C=C(c3ccc(Cl)cc3)Nc3nc(NS(=O)(=O)c4ccccc4)nn32)cc1", "note": "(configuration not stated)", "survival": "75%"}, {"smiles": "CCC(C)NC(=O)CSc1c2c(nc3cc(Cl)ccc13)CCCC2", "note": "(configuration not stated)", "survival": "82%"}, {"smiles": "CC1=C(C(=O)OC2CCCC2)C(c2cccc(Cl)c2Cl)CC(=O)N1", "note": "(configuration not stated)", "survival": "90%"}, {"smiles": "CCc1ccc(NC(=O)CSc2nc3c([nH]c4ccccc43)c(=O)n2-c2ccc(C)cc2)cc1", "survival": "159%"}, {"smiles": "CCN(CC)c1cc2c(cc1F)c(=O)c(S(=O)(=O)c1cccc(C)c1)cn2C", "survival": "112%"}, {"smiles": "CCOC(=O)c1cc(-c2ccccc2)n(-c2cccc(C(=O)Nc3cccc(F)c3)c2)c1C", "survival": "131%"}, {"smiles": "CC(C)CCN(Cc1ccco1)C(=O)c1cc2c(s1)-c1ccccc1OC2", "survival": "7% (active)"}, {"smiles": "CN1CCN(CC(=O)Nc2ccc(C(=O)NCC3CCCO3)cc2)CC1", "note": "(configuration not stated)", "survival": "108%"}, {"smiles": "Cn1cc(CN(C(=O)Nc2ccccc2)C2CCCCC2)c2ccccc21", "survival": "-1% (active)"}, {"smiles": "N/C(=N\\OC(=O)c1ccccc1)c1cccnc1", "survival": "109%"}, {"smiles": "CCS(=O)(=O)c1oc(-c2ccc(F)cc2)nc1S(=O)(=O)c1ccccc1", "survival": "-1% (active)"}, {"smiles": "Cc1cc(C)cc(NC(=O)N2CCC(CN3CCc4ccccc4C3)CC2)c1", "survival": "81%"}, {"smiles": "Fc1ccc(N2CCN(c3ncnc4c3nc3n4CCCCC3)CC2)cc1", "survival": "55%"}, {"smiles": "Cc1ccccc1OCCn1c(CCNC(=O)C(C)(C)C)nc2ccccc21", "survival": "75%"}, {"smiles": "CCOc1cc(Cl)c(S(=O)(=O)n2cc(C)nc2CC)cc1Cl", "survival": "-7% (active)"}, {"smiles": "COC(=O)c1sccc1S(=O)(=O)N1CCN(c2cccc(C)c2C)CC1", "survival": "67%"}, {"smiles": "COc1cc2c(cc1OC)C(COc1cc(C)cc(C)c1)N(C(=O)c1ccc(S(=O)(=O)N3CCCC3)cc1)CC2", "note": "(configuration not stated)", "survival": "45%"}, {"smiles": "COc1ccc(C(=O)Oc2ccc(C(c3c(C)[nH][nH]c3=O)c3c(C)[nH][nH]c3=O)cc2OC)cc1", "survival": "73%"}, {"smiles": "Cc1cc2ncn(CCCCOc3ccccc3)c2cc1C", "survival": "20% (active)"}, {"smiles": "COc1ccc(C)c2sc(N3CCN(C(=O)c4cccc(F)c4)CC3)nc12", "survival": "133%"}, {"smiles": "Cc1ccc(NC(c2nnc(-c3ccccc3)o2)c2ccccc2F)c(Cl)c1", "note": "(configuration not stated)", "survival": "91%"}, {"smiles": "CCN(C(=O)C1CCC(CNS(=O)(=O)c2cccc3nsnc23)CC1)c1cccc(C)c1", "note": "(configuration not stated)", "survival": "86%"}, {"smiles": "CCOC(=O)c1cnc2c(C)cc(C)cc2c1NCCc1ccc(OC)c(OC)c1", "survival": "75%"}, {"smiles": "COc1ccccc1CNC(=O)Cn1c(=O)nc(-c2ccccc2)c2ccccc21", "survival": "67%"}, {"smiles": "CC(C)CCNC(=O)c1cc2cc(S(=O)(=O)N3CCCCC3)ccc2n1C", "survival": "74%"}, {"smiles": "CC(C)(C)c1ccc(-c2nnc(-c3ccccc3NC(=O)c3ccc(F)cc3F)o2)cc1", "survival": "144%"}, {"smiles": "CCc1ccc(NCc2cc3ccc(OC)cc3n(CC(=O)Nc3ccccc3C)c2=O)cc1", "survival": "84%"}, {"smiles": "COc1ccc2[nH]cc(CCN=C(NC(=O)c3ccccc3C)Nc3nc(C)cc(C)n3)c2c1", "survival": "41%"}, {"smiles": "CSc1ccc(CNC(=O)c2ccccc2NC(=O)c2nsc3ccccc23)cc1", "survival": "90%"}, {"smiles": "COC(=O)c1ccc(Cl)cc1NC(=O)N(C)CCc1c(C)nn(C)c1C", "survival": "111%"}, {"smiles": "O=C(Nc1ccc(C(=O)N2CCN(c3ccc(F)cc3)CC2)cc1)c1nsc2ccccc12", "survival": "55%"}, {"smiles": "Cc1ccc(Cn2c(C(=O)O)c(CNC3CCCC3)c3ccc(C)cc32)cc1", "survival": "83%"}, {"smiles": "Cc1ccc(-c2nnc(SCC(=O)N3CCCc4ccccc43)o2)cc1", "survival": "65%"}, {"smiles": "COc1cccc(-c2cc(C(F)(F)F)nc(-n3nc(C)c(Br)c3C)n2)c1", "survival": "80%"}, {"smiles": "COC(=O)c1sc(-c2ccccc2)cc1NC(=O)c1cccc(F)c1", "survival": "87%"}, {"smiles": "Cc1ccccc1Nc1c(-c2ccco2)nc2c(C)cccn12", "survival": "1% (active)"}, {"smiles": "Cc1ccc(-n2ncc3c(N(C)Cc4ccccc4)ncnc32)cc1", "survival": "85%"}, {"smiles": "Cc1ccc(-n2c(SCC(=O)N3CCc4ccccc43)nc3c([nH]c4ccccc43)c2=O)cc1", "survival": "120%"}, {"smiles": "Cc1ccc(-n2ncc3c(NCc4ccccc4)ncnc32)cc1Cl", "survival": "-6% (active)"}, {"smiles": "Cc1ccc(-c2nc3ccccn3c2Nc2c(C)cccc2C)o1", "survival": "-20% (active)"}, {"smiles": "COc1ccc(S(=O)(=O)n2nc(C)c(S(=O)(=O)N3CCCCC3)c2C)cc1", "survival": "63%"}, {"smiles": "CCc1nn2c(-c3ccco3)ccnc2c1-c1ccccc1", "survival": "89%"}, {"smiles": "O=C(CSc1nnc(-c2cccc(F)c2)o1)N1c2ccccc2Sc2ccccc21", "survival": "103%"}, {"smiles": "CC1CCc2c(sc3nc(SCC(=O)Nc4c[nH]c(=O)[nH]c4=O)[nH]c(=O)c23)C1", "note": "(configuration not stated)", "survival": "107%"}, {"smiles": "Fc1ccc(NCc2nnc3n2CCCCC3)cc1Cl", "survival": "66%"}, {"smiles": "CCCCOc1ccc(CNC(=O)c2cnc3sc(N4CCCCCC4)nn3c2=O)cc1", "survival": "91%"}, {"smiles": "CCOc1ccc(-c2nnc(SCC(=O)Nc3cccc(OC)c3)nc2-c2ccc(OCC)cc2)cc1", "survival": "-3% (active)"}, {"smiles": "COc1ccc(NC(=O)C2=C(C)Nc3ncnn3C2c2cccn2C)cc1", "note": "(configuration not stated)", "survival": "85%"}, {"smiles": "Oc1ccc(Nc2nc3ccccc3n3cnnc23)cc1", "survival": "78%"}, {"smiles": "COC(=O)c1ccc2c(=O)n(CCCCCC(=O)N3CCN(c4ccc(OC)cc4)CC3)c(=O)[nH]c2c1", "survival": "66%"}, {"smiles": "O=C(CSc1ncc2c(n1)-c1ccccc1N(Cc1ccc(F)cc1)S2(=O)=O)NCCc1ccccc1", "survival": "73%"}, {"smiles": "COc1ccc(C(=O)Nc2ccc(C(=O)OCc3cc(=O)n4nc(C5CC5)sc4n3)cc2)cc1", "survival": "-3% (active)"}, {"smiles": "CN(C)c1ccc(CNC(=O)CCCn2ccc3cc(S(=O)(=O)N4CCCC4)ccc32)cc1", "survival": "0% (active)"}, {"smiles": "COc1ccc(-c2noc(CSc3nc4ccc(C)cc4[nH]3)n2)cc1", "survival": "47%"}, {"smiles": "S=c1nc[nH]c2c1[nH]c1ccccc12", "survival": "98%"}, {"smiles": "CCN(CC)C(=O)c1cc(-c2ccc(Cl)cc2)on1", "survival": "51%"}, {"smiles": "COc1ccc(-c2nc(SCC(=O)NC(C)CCc3ccccc3)n[nH]2)cc1", "note": "(configuration not stated)", "survival": "-1% (active)"}, {"smiles": "COc1ccccc1C(=O)Nc1ccc2nc(SCC(=O)N(C)c3ccccc3)sc2c1", "survival": "84%"}, {"smiles": "COc1ccc(CCNC(=O)c2ccc3nc(Cc4ccccc4)oc3c2)cc1OC", "survival": "124%"}, {"smiles": "CCOc1ccc(-c2nc(Cn3c(=O)cc(C)c4c(C)nn(-c5ccc(C)cc5)c43)c(C)o2)cc1", "survival": "87%"}, {"smiles": "Cc1ccc2oc(-c3cc(NC(=O)c4ccco4)ccc3Cl)nc2c1", "survival": "1% (active)"}, {"smiles": "CC(=O)Nc1ccc(NC(=O)c2c(C)nn(-c3ccccc3)c2-n2cccc2)cc1", "survival": "80%"}, {"smiles": "Cc1oc2ncn(C)c(=O)c2c1C(=O)N1CCN(c2cccc(C(F)(F)F)c2)CC1", "survival": "82%"}, {"smiles": "CCOC(=O)c1cnc2c(C)cc(C)cc2c1Nc1cccc(C(=O)O)c1", "survival": "23% (active)"}, {"smiles": "CCOC(=O)c1c(Nc2ccccc2)nnc(-c2ccccc2)c1-c1ccccc1", "survival": "5% (active)"}, {"smiles": "O=C(C1CCN(c2nc3ccccc3[nH]2)CC1)N1CCN(c2cccc(Cl)c2)CC1", "survival": "0% (active)"}, {"smiles": "CC1(c2ccc(Cl)cc2)CC(C)(C)N(C(=O)c2cccc(F)c2)c2ccccc21", "note": "(configuration not stated)", "survival": "7% (active)"}, {"smiles": "CN(Cc1nc(-c2ccc(Cl)cc2)no1)S(=O)(=O)c1ccccc1", "survival": "82%"}, {"smiles": "COc1ccc(-c2cc(C(=O)Oc3ccc(C)cc3)c3ccccc3n2)cc1", "survival": "4% (active)"}, {"smiles": "CCn1ccc2c(OCC(=O)NCc3ccccc3)cccc2c1=O", "survival": "66%"}, {"smiles": "O=C(Nc1nc2nc(-c3ccccc3)cc(=O)n2[nH]1)c1ccc(Cl)cc1", "survival": "88%"}, {"smiles": "O=C(NCCNCc1ccccc1)c1ccco1", "survival": "115%"}, {"smiles": "Nc1ccc(N2CCOCC2)c(N)c1", "survival": "113%"}, {"smiles": "Cc1ccccc1CS(=O)(=O)Cc1ccc(C(=O)NCCc2ccc(Cl)cc2)o1", "survival": "88%"}]}]}
